This is one part of the list. How many sequences the whole screen found active is unknown.
B1: HC1740 (peptide)
chain: CAMEECSCHLAGNASASA
B2: HC1287 (peptide)
chain: CALDSFDPLVAGNASASA
B3: HC1356 (peptide)
chain: CALEGEPGDPAGNASASA
B4: FS-1459 (peptide)
chain: CAKMRRKKRFAGNASASA
B5: FS-1457 (peptide)
chain: CAGSIRKKRFAGNASASA
B6: FS-352 (peptide)
chain: CALNEIKKRFAGNASASA
B7: HC578 (peptide)
chain: CAYKRYISWCAGNASASA
B8: HC1215 (peptide)
chain: CANLKCPCQVAGNASASA
B9: FS-564 (peptide)
chain: CASQQRQYRSAGNASASA
B10: FS-464 (peptide)
chain: CAMSTWSKRSAGNASASA
B11: FS-1085 (peptide)
chain: CASQFRSKRSAGNASASA
B12: FS-590 (peptide)
chain: CAFWVRSKRSAGNASASA
B13: FS-874 (peptide)
chain: CASSTRSKRSAGNASASA
B14: HC539 (peptide)
chain: CAASLAGTHGAGNASASA
B15: HC2471 (peptide)
chain: CADTPCSAHLAGNASASA
B16: HC493 (peptide)
chain: CALLLTTTQWAGNASASA
B17: HC1924 (peptide)
chain: CATTPCSGSIAGNASASA
B18: HC2366 (peptide)
chain: CAEVPCHMPSAGNASASA
B19: HC1265 (peptide)
chain: CAPSLKATCTAGNASASA
B20: HC1194 (peptide)
chain: CATGPCTPLPAGNASASA
B21: HC658 (peptide)
chain: CADIINGLPVAGNASASA
B22: HC1735 (peptide)
chain: CAMEECSHHLAGNASASA
B23: FS-1568 (peptide)
chain: CASKERSKRSAGNASASA
B24: FS-232 (peptide)
chain: CAELNRSKKDAGNASASA
B25: FS-927 (peptide)
chain: CAELNRSKRSAGNASASA
B26: FS-1626 (peptide)
chain: CAEKERSKRSAGNASASA
B27: FS-94 (peptide)
chain: CASSARNKRSAGNASASA
B28: HC559 (peptide)
chain: CALLLLLALPAGNASASA
B29: HC1851 (peptide)
chain: CATDPCSGSWAGNASASA
B30: HC332 (peptide)
chain: CAAILDMIAGAGNASASA
B31: HC795 (peptide)
chain: CASKAHGIDPAGNASASA
B32: FS-721 (peptide)
chain: CASKSLSKRSAGNASASA
B33: HC1850 (peptide)
chain: CATVPCSGSWAGNASASA
B34: FS-2682 (peptide)
chain: CARHYRPTGYAGNASASA
B35: FS-2348 (peptide)
chain: CARKRRIVSGAGNASASA
B36: FS-2035 (peptide)
chain: CARKDRRKKGAGNASASA
B37: FS-2975 (peptide)
chain: CARKRRSIRYAGNASASA
B38: FS-1959 (peptide)
chain: CARKRRGTKGAGNASASA
B39: FS-2972 (peptide)
chain: CARKRREAESAGNASASA
B40: HC879 (peptide)
chain: CATDALMTGYAGNASASA
B41: HC1349 (peptide)
chain: CAPPDSDAESAGNASASA
B42: FS-2565 (peptide)
chain: CARKRRGTGYAGNASASA
B43: HC93 (peptide)
chain: CAVVCESMSYAGNASASA
B44: HC934 (peptide)
chain: CAGLPVCQDHAGNASASA

Target: furin, P09958
Sequence (P09958 whole entry): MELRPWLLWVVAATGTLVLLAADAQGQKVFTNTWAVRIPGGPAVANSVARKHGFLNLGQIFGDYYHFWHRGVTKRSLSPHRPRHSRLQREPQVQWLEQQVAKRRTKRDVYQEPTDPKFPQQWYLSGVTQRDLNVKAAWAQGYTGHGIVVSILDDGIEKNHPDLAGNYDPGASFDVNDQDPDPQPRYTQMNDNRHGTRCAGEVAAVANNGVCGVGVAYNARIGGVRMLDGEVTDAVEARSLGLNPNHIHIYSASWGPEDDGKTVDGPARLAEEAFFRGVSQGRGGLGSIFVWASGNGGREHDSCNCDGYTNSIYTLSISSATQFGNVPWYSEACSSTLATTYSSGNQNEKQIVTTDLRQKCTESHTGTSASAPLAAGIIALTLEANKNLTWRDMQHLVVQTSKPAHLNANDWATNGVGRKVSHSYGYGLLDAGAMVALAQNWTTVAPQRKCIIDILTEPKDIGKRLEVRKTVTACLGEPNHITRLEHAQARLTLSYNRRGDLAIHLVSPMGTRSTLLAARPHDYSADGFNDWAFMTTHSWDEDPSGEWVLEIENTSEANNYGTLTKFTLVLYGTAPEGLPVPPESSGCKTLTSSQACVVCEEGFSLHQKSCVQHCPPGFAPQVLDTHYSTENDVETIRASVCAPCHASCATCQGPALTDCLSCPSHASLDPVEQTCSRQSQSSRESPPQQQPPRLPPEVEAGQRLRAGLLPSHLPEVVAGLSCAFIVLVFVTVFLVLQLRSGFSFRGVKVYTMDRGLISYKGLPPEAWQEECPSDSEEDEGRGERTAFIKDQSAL
Experiment: furin cleavage Z-score vs untreated control; higher = more cleavage, active = 3.5 or more, inactive = 1 or less, 8 variable residues between constant flanks
Outline: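 Purified furin cleaved 8-mer peptides that were fused to a cDNA oligonucleotide and held on magnetic beads by their N-terminus. Each 0.01 ml reaction used a 1:10 enzyme:substrate ratio in 50 mM HEPES pH 7.5 with CaCl2 and NaCl and ran 7.5, 15 or 30 min. Released DNA was adapter-tagged by PCR and sequenced, and read counts gave abundance. The cleavage Z-score came from log counts against furin-free reactions, lowess-adjusted and scaled by median absolute deviation.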

| Sequence | furin cleavage Z-score (7.5 min) | furin cleavage Z-score (15 min) | furin cleavage Z-score (30 min) |
| --- | --- | --- | --- |
| B1 | 0.898 (inactive) | -0.945 (inactive) | 0.106 (inactive) |
| B2 | 0.861 (inactive) | 0.184 (inactive) | 1.88 |
| B3 | -0.565 (inactive) | 0.288 (inactive) | 0.927 (inactive) |
| B4 | 7.33 (active) | 9.76 (active) | 8.97 (active) |
| B5 | 6.25 (active) | 7.01 (active) | 6.64 (active) |
| B6 | 0.841 (inactive) | -1.42 (inactive) | -0.561 (inactive) |
| B7 | 0.0156 (inactive) | 0.474 (inactive) | 1.13 |
| B8 | -0.928 (inactive) | -0.942 (inactive) | -0.8 (inactive) |
| B9 | 2.45 | 5.55 (active) | 5.41 (active) |
| B10 | 0.45 (inactive) | 1.32 | 1.43 |
| B11 | 9.98 (active) | 9.45 (active) | 7.11 (active) |
| B12 | 9.47 (active) | 8.07 (active) | 7.6 (active) |
| B13 | 11.9 (active) | 11.3 (active) | 10 (active) |
| B14 | 0.00941 (inactive) | 3.06 | 1.2 |
| B15 | -1.99 (inactive) | -1.52 (inactive) | -0.796 (inactive) |
| B16 | -0.815 (inactive) | -0.0284 (inactive) | 0.00617 (inactive) |
| B17 | -0.658 (inactive) | -0.276 (inactive) | -1.61 (inactive) |
| B18 | 0.437 (inactive) | 1.57 | 0.743 (inactive) |
| B19 | 0.563 (inactive) | 1.42 | 0.215 (inactive) |
| B20 | -0.592 (inactive) | -0.46 (inactive) | 0.602 (inactive) |
| B21 | -0.191 (inactive) | -0.925 (inactive) | -0.966 (inactive) |
| B22 | 0.695 (inactive) | -0.107 (inactive) | -0.123 (inactive) |

| Sequence | furin cleavage Z-score (7.5 min) | furin cleavage Z-score (15 min) | furin cleavage Z-score (30 min) |
| --- | --- | --- | --- |
| B23 | 12.6 (active) | 10.6 (active) | 9.24 (active) |
| B24 | 0.785 (inactive) | 0.28 (inactive) | 0.715 (inactive) |
| B25 | 10.6 (active) | 9.86 (active) | 8.24 (active) |
| B26 | 9.14 (active) | 7.38 (active) | 7.92 (active) |
| B27 | 11.8 (active) | 11.6 (active) | 8.13 (active) |
| B28 | -0.496 (inactive) | -0.0246 (inactive) | -1.1 (inactive) |
| B29 | -1.13 (inactive) | -1.19 (inactive) | -1.08 (inactive) |
| B30 | 0.577 (inactive) | 0.516 (inactive) | -0.84 (inactive) |
| B31 | -1.17 (inactive) | -1.03 (inactive) | 1.13 |
| B32 | 8.05 (active) | 10.1 (active) | 6.73 (active) |
| B33 | -0.242 (inactive) | -1.82 (inactive) | -1.24 (inactive) |
| B34 | -1.08 (inactive) | -0.433 (inactive) | -0.26 (inactive) |
| B35 | -0.706 (inactive) | 0.0646 (inactive) | -1.35 (inactive) |
| B36 | 0.369 (inactive) | 0.879 (inactive) | 1.04 |
| B37 | 8.7 (active) | 10.2 (active) | 9.27 (active) |
| B38 | 8.4 (active) | 9.53 (active) | 8.24 (active) |
| B39 | 12 (active) | 12.2 (active) | 8.7 (active) |
| B40 | 0.343 (inactive) | 0.0305 (inactive) | 0.976 (inactive) |
| B41 | -1.81 (inactive) | -1.84 (inactive) | -0.313 (inactive) |
| B42 | 9.5 (active) | 11.3 (active) | 9.57 (active) |
| B43 | 1.27 | 1.17 | 0.112 (inactive) |
| B44 | -1.12 (inactive) | -0.715 (inactive) | -0.789 (inactive) |

From the supplement of paper PMC3545927
